From PubChem
Shown are actives, neighbours in structure and some others; about 2.4% of the full set was active somewhere.
D2 ag-1 = Beta-Arrestin HTS for Positive Allosteric Modulators of the Human D2 Dopamine Receptor: Agonists | D(2) dopamine receptor (Homo sapiens), P14416 | DiscoveRx PathHunter D2 beta-arrestin, luminescence, 90 min; 100% = 57 uM dopamine signal | activation, % (test concentration not listed) | 0.084% of 360,000 active | AID 624465, 2012; in the data active means activation above about 40%; inconclusive means between about 15% and that limit
Target sequence (P14416 whole entry, looked up): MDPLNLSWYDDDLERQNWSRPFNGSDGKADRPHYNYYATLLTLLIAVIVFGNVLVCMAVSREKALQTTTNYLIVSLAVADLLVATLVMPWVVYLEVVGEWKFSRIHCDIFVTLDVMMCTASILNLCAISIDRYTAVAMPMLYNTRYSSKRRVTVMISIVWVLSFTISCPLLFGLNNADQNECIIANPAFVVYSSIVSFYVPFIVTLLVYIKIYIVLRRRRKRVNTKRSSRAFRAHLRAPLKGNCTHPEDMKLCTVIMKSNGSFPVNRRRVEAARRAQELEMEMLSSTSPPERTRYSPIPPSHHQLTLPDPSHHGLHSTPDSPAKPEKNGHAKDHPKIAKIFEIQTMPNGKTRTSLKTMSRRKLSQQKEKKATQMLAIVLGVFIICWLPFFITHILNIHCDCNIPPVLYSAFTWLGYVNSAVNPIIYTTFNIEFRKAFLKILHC
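Agonist mode: compounds alone added to overnight-plated D2 PathHunter cells for 90 min at 37 C, with 57 uM final dopamine (EC100) defining full response. Beta-arrestin recruitment detected by chemiluminescent reagent, read after 1 h at ambient temperature.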
D2 PAM-1 = Beta-Arrestin HTS for Positive Allosteric Modulators of the Human D2 Dopamine Receptor: Potentiators; 0.23% of 360,000 active; potentiation, % (test concentration not listed); D(2) dopamine receptor (Homo sapiens), P14416; DiscoveRx D2 beta-arrestin cells, luminescence, 90 min; 100% = 57 uM dopamine signal; in the data active means potentiation above about 50%; inconclusive means mostly about 30% to 49%
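PathHunter beta-arrestin assay in DiscoveRx D2 cells. Compounds were added with an EC20 of dopamine (50 nM final) for 90 min at 37 deg C. Luminescence was read 1 h after detection reagent, with 57 uM dopamine as the EC100 control.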
D2 ag-2 = HTS Assay for Allosteric Agonists of the Human D2 Dopamine Receptor: Primary Screen for Agonists. D(2) dopamine receptor (Homo sapiens), P14416. HEK293 T-REx D2 cells, calcium flux agonist mode. activation, % at 2 µM. 0.53% of 340,000 active. AID 485358, 2010;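 active means activation over 3 SD above normal in the single-dose calcium agonist read, cut at about 30% in these data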; further: 0% is about no effect
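In this primary screen, compounds producing a positive calcium signal within 180 s of addition to tetracycline-induced, force-coupled HEK293 Trex D2 cells are flagged; cells are dye-loaded with a no-wash calcium kit beforehand.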
D2 antag = HTS Assay for Allosteric Antagonists of the Human D2 Dopamine Receptor: Primary Screen for Antagonists. D(2) dopamine receptor (Homo sapiens), P14416. HEK293 TREx D2 cells, calcium flux, dopamine EC80. inhibition, % at 10 µM. 2% of 340,000 active. AID 485344, 2010; in the data active means inhibition above about 30%; inactive means below that, where a call was filed; further: 0% is about no effect
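Cells plated overnight at 30 C with tetracycline; no-wash calcium dye, 30–90 min RT; 10 s baseline; compound pinned; 180 s read; EC80 dopamine added; another 180 s read.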
D2 PAM-2 = HTS Assay for Positive Allosteric Modulators of the Human D2 Dopamine Receptor: Primary Screen for Potentiators; D(2) dopamine receptor (Homo sapiens), P14416; HEK293 T-REx D2, calcium flux, EC20 dopamine potentiation; potentiation, % at 10 µM; 0.34% of 340,000 active;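 active means potentiation over 3 SD above the plate norm, cut at about 30% in these data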; further: 0% is about no effect
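Potentiation of an EC20 dopamine calcium response is measured in a force-coupled, tetracycline-inducible Hek293 Trex D2 line. Compound-only kinetic reads over 180 s flag agonists before dopamine addition.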
* = called active by the depositor; ? = inconclusive; . = not tested or not shown.

SMILES	D2 ag-1	D2 PAM-1	D2 ag-2	D2 antag	D2 PAM-2
O=C(NCc1cccc(CNC(=O)C(=O)NCC2CCCO2)c1)C(=O)NCC1CCCO1 (centres undefined)	0.5	-2.2	0.2	30.0*	6.8
CC(C)c1nc(SCC(=O)Nc2ccc(N(C)C)cc2)c2ccccc2n1	-18.7	-4.7	-0.9	33.9*	0.9
Clc1ccc(Nc2ncnc3ccc(Br)cc23)cc1	1.5	-17.7	2.5	34.2*	-6.2
O=c1[nH]c2ccccc2cc1CN(CC1CCCO1)S(=O)(=O)c1ccccc1 (centres undefined)	5.1	-0.5	0.2	34.6*	-25.4
Cc1ccc(SCC(=O)NCc2ccco2)cc1	-2.9	-1.2	1.5	19.3	3.5
OC1(c2ccc(Cl)cc2)CCN(Cc2cn[nH]c2-c2ccccc2)CC1	2.9	-13.9	0.4	84.0*	-22.3
Fc1c(F)c(F)c(N/N=C/c2c[nH]c3ccccc23)c(F)c1F	?	60.2*	0.2	-7.0	13.5
Cc1ccc(OCCN2CCOCC2)cc1C	-0.5	-13.4	-0.3	-10.3	-3.4
Cc1ccc(S(=O)(=O)C2(C(=O)NC3CCCC3)CC2)cc1	2.2	7.7	0.2	-1.0	35.1*
O=C(CN1CCCN(Cc2ccc(F)cc2Cl)C1=O)NC1CCCCCCC1	-1.0	-16.1	1.1	-6.9	-3.9
CCOc1ccccc1NC(=O)C1CCN(S(=O)(=O)Cc2ccccc2)CC1	.	.	3.1	.	11.7
O=C(Nc1ccc(Cl)cc1C(F)(F)F)C(Sc1nnc(-c2cccs2)o1)c1ccccc1 (centres undefined)	-2.9	-12.3	1.5	10.4	-11.3
O=C(CN1CCc2ccccc2C1)Nc1ccccc1Cl	7.9	-40.6	30.5*	60.6*	-4.6
O=C1Nc2ccccc2/C1=C/c1ccccc1Cl	-1.6	-10.7	-1.4	4.2	-0.9
Fc1ccc(Nc2nc(SCc3cccc(F)c3)nc3ccccc23)cc1	.	.	0.9	.	3.0
CCOC(=O)C1CCN(CC(=O)Nc2c(C(=O)OC)[nH]c3ccc(Cl)cc23)CC1	8.3	10.5	0.4	-12.4	.
CCCCn1c(CNC(=O)CCC)nc2ccccc21	-3.5	-11.6	-1.5	33.7*	-2.3
O=C(NNC(=O)c1cccs1)c1ccc([N+](=O)[O-])cc1	-3.2	-9.2	1.0	61.3*	2.1
CN(c1ccc(OCC(=O)N2CCOCC2)cc1)S(=O)(=O)c1ccc(F)cc1	-1.7	2.7	0.2	4.5	10.1
Cc1cc(NS(=O)(=O)c2ccccc2)cc(Cl)c1O	?	88.1*	0.5	-4.7	6.3
CCOc1ccccc1CNC(=O)C1CCCN(c2ncnc3onc(-c4ccc(F)cc4)c23)C1 (centres undefined)	.	.	.	.	4.5
COc1ccccc1N1CCN(CCC(=O)Nc2cccc(Cl)c2)CC1	-1.6	-26.1	36.0*	96.2*	-39.0
CC(NC(=O)c1ccco1)C(=O)N1CCN(C(c2ccccc2)c2ccccc2)CC1 (centres undefined)	-2.8	56.6*	-0.8	5.0	3.2
CCOc1ccc(NC(=O)CN2CCSc3ccc(S(=O)(=O)N4CCCC4)cc32)cc1	.	.	0.1	.	-6.6
O=C(CN1CCN(c2ccccc2O)CC1)NC(c1ccccc1)c1ccccc1	-3.0	-32.9	-0.9	64.1*	-24.0
SMILES	D2 ag-1	D2 PAM-1	D2 ag-2	D2 antag	D2 PAM-2
Cc1cccc(N(C)S(=O)(=O)c2ccc3c(c2)C(C)(C)C(=O)N3C)c1	3.6	-1.0	-0.5	40.9*	2.7
Cc1nn2c(C)c(C(=O)NC(C)c3ccccc3)cnc2c1-c1ccc(F)cc1 (centres undefined)	.	.	0.9	.	11.0
CC(OC(=O)c1ccc(NC(=O)CC#N)cc1)C(=O)NCCC1=CCCCC1 (centres undefined)	-0.5	4.2	0.1	38.3*	-2.8
Cc1c(Cl)cccc1N1C(=O)CC(N(O)c2ccccc2)C1=O (centres undefined)	5.8	55.0*	1.5	-0.3	7.4
O=C(CCC(=O)N1CCOc2ccc(Cl)cc21)NCCCN1CCN(Cc2ccccc2)CC1	0.5	-13.3	1.0	40.7*	-14.9
O=C(O)CN=C1CC(c2ccccc2)CC(=O)/C1=C(/O)CCCN1C(=O)c2ccccc2C1=O (centres undefined)	-1.7	0.6	0.5	-5.7	30.6*
COc1cccc(NS(=O)(=O)c2ccc3c(c2)n(C)c(=O)n3C)c1	.	.	0.0	.	2.9
COc1ccc(CNc2nc3c(c(=O)n(C)c(=O)n3C)n2Cc2ccccc2Cl)cc1	.	.	-0.3	.	-3.5
O=C(O)c1ccccc1-c1nc2ccccc2[nH]1	0.7	-1.7	1.8	-6.4	1.1
CCOCCCNC(=O)c1ccc2c(c1)N(CC)C(=O)c1ccccc1S2=O (centres undefined)	-6.8	-31.5	0.6	16.9	-28.0
Clc1ccc(SCCOCCN2CCc3ccccc3C2)cc1	-2.5	-8.0	-0.2	49.8*	-22.7
CCCCCn1c(=O)c(C(=O)OCC)c(O)c2ccccc21	-2.2	15.0	-1.0	-2.4	9.1
Cc1ccc(S(=O)(=O)c2cnc(SCC(=O)Nc3ccccc3C(F)(F)F)[nH]c2=O)cc1C	.	.	-0.3	.	3.0
CCCCN(C)CCNC(=O)c1cc2c(-c3ccccc3F)nn(C)c2s1	3.5	-12.7	32.2*	24.3	-15.8
Cc1cc(Cl)ccc1NC(=O)CN1C(=O)C(=O)c2ccccc21	.	.	0.8	.	-4.4
Cc1ccc(NC(=O)c2noc(C(C)C)c2[N+](=O)[O-])cc1	8.6	-10.7	-1.0	50.8*	-29.1
CCCc1cc(=O)[nH]c2nnc(SCC(=O)Nc3ccc(OC)cc3)n12	.	.	0.1	.	8.2
COc1cccc(NC(=O)c2cnc(SCC(=O)N3CCOCC3)n(C)c2=O)c1	.	.	0.6	.	2.3
NC(Cc1ccc(Cl)cc1)c1csc(Nc2cc(NCCCO)ncn2)n1 (centres undefined)	7.0	-9.9	.	.	.
O=c1[nH]c(NCCCO)nc2c1C1(CCCC1)Cc1ccccc1-2	1.4	-18.7	0.5	17.2	-11.0
COc1ccc(-n2c(=O)c3c4c(sc3n(Cc3c(F)cccc3Cl)c2=O)CN(C(C)=O)CC4)cc1OC	.	.	0.3	.	6.5
Cc1ccc(CC(=O)Nc2ccc(F)c([N+](=O)[O-])c2)cc1C	-3.5	-9.0	1.6	42.2*	-7.8
Cc1ccc(NS(=O)(=O)c2c(C)nc3sccn3c2=O)cc1	-1.4	-4.1	0.7	9.4	-2.2
Cc1ccc(-n2cc(C(=O)Oc3ccc(F)cc3)c3ccccc3c2=O)cc1	.	.	1.2	.	-11.4
Nc1nnc(SCC(=O)Nc2cc(C(F)(F)F)ccc2N2CCOCC2)s1	-1.6	-9.4	0.5	86.8*	2.4
